Screening data as filed in PubChem BioAssay.
KB-3-1 cytotox – kills parental KB-3-1 adenocarcinoma cells; KB-3-1 viability, CellTiter-Glo ATP luminescence, 72 h; Potency, µM (highest dose often 46.1 µM), usual class: cytotoxic; 1.4% of 400,000 active; AID 1347075; further: on the % scale 0 is the no-effect control and ±100 the full control effect; nearly all actives have a fitted effect of over 60% in size
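Parental KB-3-1 viability, qHTS format: 72 h compound exposure, 37 °C; CellTiter-Glo; media-only wells and DMSO plates as controls; concentration-effect fits on corrected data.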
HT1080 IDH1KD tx – toxicity to HT-1080 IDH1 knockdown cells (counter line). 2% of 360,000 active. HT-1080 IDH1 knockdown viability, ATP luminescence, 48 h. Potency, µM (doses to about 46.1 µM), without a hit: top-dose activity, negative = toxicity, most hits filed as cytotoxic;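 further: 0% = DMSO wells and -100% = cell-free medium wells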
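CellTiter-Glo luminescence after 48 h compound exposure at 37 degrees C of IDH1-knockdown HT-1080 cells in 5% FBS RPMI. %Activity scaled between DMSO wells and cell-free media wells, with curves fitted and assigned curve classes.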
KB-V1 cytotox – KB-V1 MDR subline cytotoxicity; KB-V1 MDR cells viability, CellTiter-Glo, 72 h; Potency, µM (titrated, usually from 46.1 µM), hits mostly cytotoxic; 3.4% of 400,000 active; AID 1347076; further: on the % scale 0 is the no-effect control and ±100 the full control effect; nearly all actives have a fitted effect of over 60% in size
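qHTS viability screen in drug-selected KB-V1 MDR cells: 72 h compound treatment at 37 degrees C, ATP luminescence end point.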
ATXN2 expr inh – reduces ATXN2 reporter expression in HEK-293 cells; Potency, µM (series often up to 57 µM), for inactives: at the highest dose activity change, negative = inhibition, usual class: inhibitors; AID 1745845; HEK-293 ATXN2-luciferase reporter, luminescence, 24 h; 0.72% of 360,000 active; further: on the % scale 0 is the no-effect control and ±100 the full control effect; nearly all actives have a fitted effect of over 55% in size
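ATXN2-luciferase reporter cells (luciferase flanked by upstream and downstream ATXN2 gene portions) were treated 24 h at 37 °C with compounds at up to 57 uM. SteadyGlo luminescence gave expression; GF-AFC fluorescence gave viability.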
ATXN viability – reduces viability in counter-screen for ATXN expression inhibitors. S2 cells (HEK-293 line with an ATXN2-luciferase reporter) viability, CellTiter-Fluor protease fluorescence, 24 h. 0.49% of 400,000 active. Potency, µM (series often up to 56.7 µM), usual class: cytotoxic; further: nearly all actives have a fitted effect of over 40% in size
HT1080NT lethal – kills 2HG-producing HT-1080-NT fibrosarcoma cells; HT-1080-NT fibrosarcoma viability, CellTiter-Glo ATP luminescence, 48 h; Potency, µM (doses to about 46.1 µM), for inactives: at the highest dose activity, negative = less viability, hits mostly cytotoxic; 1.6% of 360,000 active; AID 686970;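 further: NT is the 2HG producing partner of a matched IDH1 knockdown line; 0% = DMSO-treated cells and -100% = media-only wells without cells; nearly all actives have a fitted effect of over 55% in size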
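Compounds were tested in concentration-response format on HT-1080-NT cells for 48 hours at 37 degrees C. Cell viability came from CellTiter-Glo luminescence; curves were classified by r2, response magnitude and activity.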
* = called active by the depositor; i = inactive; ? = inconclusive; . = not tested or not shown; [ ] = dose if it differs, or a comment. In the library only some 6.2% were active in any assay of this set; here they are far more common. The call rests on the fitted dose curve; in most records, active means well fitted curve in the direction sought with a large enough effect; inconclusive means small, poorly fitted or top-dose-only effect, or another doubt; inactive means no such curve, though single readings can be large; an effect the other way counts as inactive or inconclusive. Potency means the concentration at half of the fitted maximal effect.

SMILES | KB-3-1 cytotox | HT1080 IDH1KD tx | KB-V1 cytotox | ATXN2 expr inh | ATXN viability | HT1080NT lethal
COc1ccc(CNC(=O)C(c2ccc(C)cc2)N(Cc2cccs2)C(=O)c2ccc3c(c2)OCCO3)cc1 (centres undefined) | i | 13µM* | 4.6µM* | -26% | i | ?
COc1ccc(O)c(CN2CCC3(CCC(CNC(=O)c4ccccc4)O3)CC2)c1 (centres undefined) | . | . | . | . | i | .
Cc1c(C#N)c2ccccc2n1C | ? | 7% | i | -13% | i | 11%
Cc1ccc(Oc2ccc(S(=O)(=O)NCC(C)(C)N3CCOCC3)cc2)cc1 | ? | -11% | 12µM* | -20% | i | -19%
COc1ccc(NC(=O)c2cc(SC)ccc2Cl)cc1 | i | -25% | 15µM* | 2% | i | -11%
COc1cccc(CN2CCN(Cc3cc(OC)c(OC)cc3[N+](=O)[O-])CC2)c1 | i | 2% | 21µM* | -11% | i | 7%
Cc1cccc(N(Cc2ccccc2)C(=O)CSC(C)C(=O)Nc2cc(C)on2)c1 (centres undefined) | ? | -26% | 15µM* | 109% | i | 1%
CCOC(=O)C1=C(C)N(C)C(C)=C(C(=O)OCC)C1c1ccc(Cl)cc1 | i | 23µM* | ? | -16% | i | ?
CC1=C(C(=O)Nc2cccc(C(F)(F)F)c2)C(c2ccccc2)n2ncnc2N1 (centres undefined) | i | . | ? | -2% | i | .
COc1cc(F)ccc1S(=O)(=O)N1CCN(C23CC4CC(CC(C4)C2)C3)CC1 | ? | -10% | i | -4% | i | -1%
Oc1cc(-c2nc(-c3ccccc3)[nH]c2-c2ccncc2)ccc1Cl | . | . | . | -9% | . | .
Cc1ccccc1N(C(=O)Cc1c[nH]c2ccccc12)C(C(=O)NC1CCCCC1)c1ccco1 (centres undefined) | i | ? | ? | -27% | i | ?
COc1ccc(/C=C/C(=O)OCC(=O)c2ccccc2F)cc1 | i | 16% | i | 25% | i | 14%
Cc1ccc(CSc2nc3ccccc3cc2C=O)cc1 | 8.2µM* | 6.5µM* | ? | -1% | i | 5.8µM*
COc1ccc(CNC(=O)c2cc3cc(C)ccc3n2C)cc1 | i | . | i | 77% | ? | .
Cc1ccc(S(=O)(=O)C(CNC(=O)COc2ccc(Cl)cc2)c2ccco2)cc1 (centres undefined) | i | . | i | . | . | .
CCCCN(CCC#N)c1ccc(/C=C/c2ccnc3ccccc23)cc1 | ? | . | 18µM* | . | . | .
O=C(Nc1ccc(Cl)cn1)c1cccc(S(=O)(=O)N2CCOCC2)c1 | i | -3% | 21µM* | 6% | i | 0%
COc1ccc(Nc2cc(C(=O)NCCCN(C)C3CCCCC3)c3ccccc3n2)c(OC)c1 | i | . | i | -37% | 32µM* | .
S=C(Nc1ccccc1)N1CCn2cccc2C1c1cccnc1 (centres undefined) | i | -1% | 16µM* | -4% | i | 5%
Cc1cc(-c2csc(Nc3ccccn3)n2)ccc1F | i | ? | i | 97% | i | ?
Cc1ccc(S(=O)(=O)N(C(=O)c2ccncc2)c2ccc(OC(=O)c3ccncc3)c3ccccc23)cc1 | i | ? | i | 19µM* | ? | ?
C[N+]1(CC(=O)c2ccc(I)cc2)CCOCC1 | i | . | i | . | . | .
CCN(CC)S(=O)(=O)c1ccc(Oc2ccc(S(=O)(=O)N(CC)CC)cc2)cc1 | ? | -29% | 2.3µM* | ? | i | ?
Cc1ccc(S(=O)(=O)n2nc(-c3ccc(Cl)cc3)nc2NCc2ccc(F)cc2)cc1 | i | . | ? | 1% | i | .
SMILES | KB-3-1 cytotox | HT1080 IDH1KD tx | KB-V1 cytotox | ATXN2 expr inh | ATXN viability | HT1080NT lethal
N#CCC1c2ccccc2CCN1C(=O)Nc1ccc(Cl)cc1 (centres undefined) | i | -30% | i | -6% | i | 7%
COc1cc(C(=O)Nc2cc(C(F)(F)F)ccc2Cl)cc(OC)c1OC | i | -8% | 21µM* | -27% | i | -2%
Cc1c(C(=O)Nc2nonc2-c2ccc(F)cc2)oc2ccc(F)cc12 | 18µM* | 21µM* | ? | 28µM* | ? | ?
Cc1ccc(NC(=O)N2CC3CCCN3c3ccccc32)cc1Cl (centres undefined) | i | . | i | -24% | i | .
COc1ccc(C(=O)/C(C#N)=N/Nc2ccccc2[N+](=O)[O-])cc1 | ? | 2.3µM* | i | -9% | ? | 2.6µM*
CCOc1ccccc1NC(=O)C1CCCN(C(=O)NCc2ccccc2)C1 (centres undefined) | i | 5% | 8.2µM* | -4% | i | 1%
CC1=C(C(=O)N2CCCCCC2)CC(CC(=O)NCc2cccs2)C(=O)N1CCC1=CCCCC1 (centres undefined) | i | 9% | ? | -15% | ? | 1%
CC(C)(C)c1ccc(Oc2ccc(NC(=O)c3ccco3)cn2)cc1 | i | 7.3µM* | ? | . | ? | 18µM*
COCCOc1ccc(C(F)(F)F)cc1NC(=O)c1ccccc1 | i | 20% | i | -7% | i | 10%
CCCN1CNc2c(c(=O)[nH]c(=S)n2CCc2cccc(OC)c2OC)C1 | . | 13% | . | . | . | 2%
